Reference: PubChem BioAssay AID1159580 (chemical genetic matrix, 2015)
Values joined by “and” are separate entries in the source; they are usually repeats but may differ in a detail not shown here. Identical values can stand only once. Hit rate of the full screen: of about 5,500 compounds, about 2,000 (36%) were called active. Not shown: some 18% with an inconclusive outcome. No stated cut-off is given here; in the data, active means normalized growth mostly below about 0.91 (no sharp cut-off); inconclusive means no clear call, values can overlap the other calls; inactive means mostly above about 0.92. Some of the results follow. More than one record can exist for a structure, and the calls need not agree.

Test: chemical genetic growth profiling, strain panel (AID 1159580);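 further: tested at 20 µM; growth read once vehicle control cultures reached saturation at 30 °C; 1 = growth at the plate median or of vehicle wells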
Conditions: S. cerevisiae deletion strains, growth OD

Measured: normalized growth

CC(C)COCC(CN(Cc1ccccc1)c1ccccc1)N1CCCC1 (stereo not given)
inactive: locus YAL021C, strain ccr4, stronger effect = lower value 0.962 | locus YAL026C, strain drs2, stronger effect = lower value 1.01 | locus YAL030W, strain snc1, stronger effect = lower value 1.03 | locus YAL040C, strain CLN3, stronger effect = lower value 1.09 | locus YBL061C, strain skt5, stronger effect = lower value 1.04 | locus YBR009C, strain hhf1, stronger effect = lower value 1 | locus YBR023C, strain chs3, stronger effect = lower value 1.02 | locus YBR171W, strain sec66, stronger effect = lower value 1.06 | locus YBR229C, strain ROT2, stronger effect = lower value 0.953 | locus YBR231C, strain swc5, stronger effect = lower value 1.01 | locus YBR279W, strain paf1, stronger effect = lower value 1.04 | locus YCL011C, strain gbp2, stronger effect = lower value 1.02 | locus YCL016C, strain dcc1, stronger effect = lower value 1.02 | locus YCL029C, strain bik1, stronger effect = lower value 0.978 | locus YCL061C, strain MRC1 (second series), stronger effect = lower value 1.01 | locus YCL061C, strain MRC1, stronger effect = lower value 1.02 | locus YCL069W, strain vba3, stronger effect = lower value 1.05 | locus YCR088W, strain abp1, stronger effect = lower value 1.04 | locus YDL005C, strain med2, stronger effect = lower value 1.05 | locus YDL035C, strain GPR1, stronger effect = lower value 0.864 | locus YDL040C, strain nat1, stronger effect = lower value 1.02 | locus YDL101C, strain DUN1, stronger effect = lower value 0.926 | locus YDL134C, strain PPH21, stronger effect = lower value 0.9 | locus YDL185W, strain tfp1, stronger effect = lower value 0.978 | locus YDL192W, strain arf1, stronger effect = lower value 0.977 | locus YDR001C, strain nth1, stronger effect = lower value 1.03 | locus YDR069C, strain doa4, stronger effect = lower value 1.02 | locus YDR101C, strain arx1, stronger effect = lower value 0.929 | locus YDR137W, strain rgp1, stronger effect = lower value 1.1 | locus YDR150W, strain NUM1, stronger effect = lower value 0.965 | locus YDR159W, strain sac3, stronger effect = lower value 1.03 | locus YDR195W, strain ref2 1.07 | locus YDR297W, strain sur2, stronger effect = lower value 1.02 | locus YDR318W, strain mcm21, stronger effect = lower value 0.947 | locus YDR334W, strain swr1, stronger effect = lower value 1.03 | locus YDR335W, strain msn5, stronger effect = lower value 1.06 | locus YDR392W, strain spt3, stronger effect = lower value 0.934 | locus YEL003W, strain gim4, stronger effect = lower value 1.04 | locus YEL037C, strain rad23, stronger effect = lower value 1.03 | locus YEL061C, strain CIN8 (second series), stronger effect = lower value 1.03 | locus YEL061C, strain CIN8, stronger effect = lower value 0.973 | locus YER002W, strain NOP16, stronger effect = lower value 1.02 | locus YER015W, strain faa2, stronger effect = lower value 1.01 | locus YER016W, strain bim1, stronger effect = lower value 1.02 | locus YER110C, stronger effect = lower value 0.96 | locus YER111C, strain swi4, stronger effect = lower value 1.06 | locus YER155C, strain BEM2 (second series), stronger effect = lower value 0.884 | locus YER155C, strain BEM2, stronger effect = lower value 1.02 | locus YER167W, strain BCK2, stronger effect = lower value 0.958 | locus YFR010W, strain ubp6, stronger effect = lower value 0.998 | locus YGL078C, strain dbp3, stronger effect = lower value 0.978 | locus YGL167C, strain pmr1, stronger effect = lower value 1.04 | locus YGL173C, strain kem1, stronger effect = lower value 1.01 | locus YGL227W, strain vid30, stronger effect = lower value 1.03 | locus YGL240W, strain doc1, stronger effect = lower value 0.99 | locus YGL253W, strain hxk2, stronger effect = lower value 1.05 | locus YHR013C, strain ard1, stronger effect = lower value 1.03 | locus YHR027C, strain rpn1, stronger effect = lower value 1 | locus YHR079C, strain IRE1 (second series), stronger effect = lower value 0.972 | locus YHR079C, strain IRE1, stronger effect = lower value 0.998 | locus YHR094C, strain hxt1, stronger effect = lower value 0.987 | locus YHR129C, strain ARP1, stronger effect = lower value 0.949 | locus YHR142W, strain chs7, stronger effect = lower value 1.04 | locus YHR200W, strain rpn10, stronger effect = lower value 0.975 | locus YIL073C, strain SPO22, stronger effect = lower value 1.3 | locus YIL125W, strain kgd1, stronger effect = lower value 0.991 | locus YIR030C, strain dcg1, stronger effect = lower value 0.98 | locus YJL092W, strain hpr5, stronger effect = lower value 1.01 | locus YJL095W, strain BCK1 (second series), stronger effect = lower value 1 | locus YJL115W, strain asf1, stronger effect = lower value 1.04 | locus YJL129C, strain trk1, stronger effect = lower value 1.06 | locus YJL134W, strain LCB3, stronger effect = lower value 0.988 | locus YJL154C, strain vps35, stronger effect = lower value 1.04 | locus YJL164C, strain tpk1, stronger effect = lower value 1.01 | locus YJL166W, strain qcr8, stronger effect = lower value 1.01 | locus YJL168C, strain set2, stronger effect = lower value 0.989 | locus YJL187C, strain SWE1, stronger effect = lower value 1.03 | locus YJR043C, strain POL32, stronger effect = lower value 0.996 | locus YJR066W, strain TOR1, stronger effect = lower value 0.948
0.771 (active) and 0.959 (inactive): locus YHR030C, strain SLT2, stronger effect = lower value
0.786 (active) and 0.987 (inactive): locus YGR078C, strain PAC10, stronger effect = lower value
0.587 (active) and 0.983 (inactive): locus YJL095W, strain BCK1, stronger effect = lower value
active: locus YAL013W, strain DEP1, stronger effect = lower value 0.871 | locus YBR021W, strain FUR4, stronger effect = lower value 0.594 | locus YDL074C, strain BRE1, stronger effect = lower value 0.694 | locus YDR162C, strain NBP2, stronger effect = lower value 0.802 | locus YDR388W, stronger effect = lower value 0.814 | locus YDR502C, strain sam2, stronger effect = lower value 0.914 | locus YGL086W, strain mad1, stronger effect = lower value 0.903 | locus YGL248W, strain PDE1, stronger effect = lower value 0.849 | locus YGR135W, strain pre9, stronger effect = lower value 0.849 | locus YGR229C, strain SMI1, stronger effect = lower value 0.434 | locus YGR252W, strain gcn5, stronger effect = lower value 0.734 | locus YIL066C, strain RNR3, stronger effect = lower value 0.809 | locus YJL187C, strain SWE1 (second series), stronger effect = lower value 0.801
